Assay results: PubChem BioAssay (NCI)
“And” between values parts separate entries of the source, which are not always exact repeats. Equal values may be shown once. The panel holds about 83,000 compounds, 20% with a hit somewhere; the sample as a whole holds those more often.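 Percent growth is the endpoint: 0 to 100 indicates growth inhibition (40 means 60% inhibition), 0 means no net growth, and negative values indicate cell death.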 The source made the active and inactive calls. Rule for the calls: active = growth percent below 10; inactive = the rest.

Key:
Test in all cases: NCI-60 one-dose screen, 48 h (100 = growth as untreated, 0 = no growth, -100 = all killed)
[1] = test system: SK-MEL-2 melanoma; conditions: 10 µM unless noted
[2] = test system: EKVX NSCLC; conditions: 10 µM unless noted
[3] = test system: SN12C renal; conditions: 10 µM unless noted
[4] = test system: UO-31 renal; conditions: 10 µM unless noted
[5] = test system: TK-10 renal
[6] = test system: ACHN renal; conditions: 10 µM unless noted
[7] = test system: CAKI-1 renal; conditions: 10 µM unless noted
[8] = test system: A498 renal; conditions: 10 µM unless noted
[9] = test system: MOLT-4 leukemia; conditions: 10 µM unless noted
[10] = test system: SR leukemia; conditions: 10 µM unless noted
[11] = test system: RPMI-8226 leukemia; conditions: 10 µM unless noted
[12] = test system: OVCAR-8 ovarian; conditions: 10 µM unless noted
[13] = test system: OVCAR-5 ovarian; conditions: 10 µM unless noted
[14] = test system: OVCAR-4 ovarian; conditions: 10 µM unless noted
[15] = test system: SK-OV-3 ovarian; conditions: 10 µM unless noted
[16] = test system: IGROV1 ovarian; conditions: 10 µM unless noted
[17] = test system: OVCAR-3 ovarian; conditions: 10 µM unless noted
[18] = test system: HS 578T breast; conditions: 10 µM unless noted
[19] = test system: NCI/ADR-RES ovarian; conditions: 10 µM unless noted
[20] = test system: CCRF-CEM leukemia; conditions: 10 µM unless noted

Measured: growth

CCOC(=O)c1ccncc1
inactive: [1] 106% | [2] 104% | [3] 98.9% | [4] 90.2% | [5]; 10 µM unless noted 99.4% | [6] 119% | [7] 104% | [8] 86.8% | [9] 104% | [10] 101% | [11] 106% | [12] 112% | [13] 107% | [14] 117% | [15] 105% | [16] 111% | [17] 105% | [18] 101% | [19] 110%

C/C=C/C(=O)OCCCCCCCCCCCC
inactive: [1] 94.3% | [2] 111% | [3] 81.6% | [4] 109% | [5]; 10 µM unless noted 92.8% | [6] 103% | [7] 101% | [8] 103% | [9] 83.1% | [10] 83.4% | [11] 99.9% | [12] 90.5% | [13] 99.2% | [14] 113% | [15] 97.5% | [17] 106% | [18] 107% | [19] 106%

Cc1nc(Nc2ccc(Cl)cc2)c2cnn(-c3ccccc3)c2n1
inactive: [1] 100% | [2] 91.3% | [3] 102% | [4] 94.6% | [5]; 10 µM unless noted 95.4% | [6] 105% | [7] 96.3% | [8] 83.5% | [9] 106% | [10] 101% | [11] 108% | [12] 104% | [13] 108% | [14] 103% | [15] 116% | [16] 112% | [17] 106% | [18] 97.9% | [19] 98.2%

Nc1ccc(O)c(C(=O)O)c1
inactive: [1] 110% and 124% and 122% | [2] 101% and 99.5% and 106% | [3] 82% and 103% and 98.7% | [4] 101% and 92% and 67.8% | [5]; 10 µM unless noted 133% and 110% and 98.8% | [6] 99.3% and 108% and 82.8% | [7] 107% and 102% and 99.8% | [20] 106% | [9] 97.8% and 104% and 105% | [10] 99.8% | [11] 65% and 108% | [12] 99.2% and 106% and 109% | [13] 121% and 102% and 91.1% | [14] 84% and 105% and 108% | [16] 96.8% and 111% and 105% | [17] 100% and 101% and 115% | [18] 112% | [19] 103% and 111% and 93.9%

COc1ccc(COC=O)cc1
inactive: [1] 108% | [2] 109% | [3] 101% | [4] 92.5% | [5]; 10 µM unless noted 103% | [6] 110% | [7] 102% | [20] 103% | [9] 102% | [10] 93.5% | [11] 103% | [12] 97.8% | [13] 101% | [14] 107% | [15] 98.6% | [16] 107% | [17] 109% | [18] 104% | [19] 102%

COc1ccc(CCNC(=S)NN)cc1OC
inactive: [1] 118% | [2] 103% | [3] 117% | [4] 90.2% | [5]; 10 µM unless noted 120% | [6] 102% | [8] 106% | [20] 92.5% | [9] 108% | [10] 104% | [11] 99% | [12] 103% | [13] 104% | [14] 99.3% | [15] 121% | [16] 107% | [17] 108% | [18] 102% | [19] 102%

NCCCCCC(=O)O
inactive: [1] 110% [middle of 4 runs] | [2] 109% [middle of 4 runs] | [3] 107% [middle of 4 runs] | [4] 89.3% [middle of 4 runs] | [5]; 10 µM unless noted 115% and 104% and 98.9% | [6] 103% [middle of 4 runs] | [7] 94% [middle of 4 runs] | [9] 105% and 88.6% and 108% | [10] 108% and 79.8% and 111% | [11] 99.6% and 94.5% | [12] 103% [middle of 4 runs] | [13] 98.2% [middle of 4 runs] | [14] 116% and 103% | [15] 103% [middle of 4 runs] | [16] 116% and 101% | [18] 110% [middle of 4 runs] | [19] 109% [middle of 4 runs]

Oc1cccnc1CN1CCOCC1
inactive: [1] 97.5% and 132% | [2] 105% and 91.9% | [3] 104% and 95.6% | [4] 78.4% and 88.4% | [5]; 10 µM unless noted 110% and 109% | [6] 106% and 97.3% | [7] 105% and 89.2% | [8] 112% | [9] 99.1% and 107% | [10] 103% | [11] 104% and 96.7% | [12] 93.5% and 95.3% | [13] 112% and 92.8% | [14] 94.9% | [16] 106% and 109% | [17] 118% and 110% | [18] 115% and 105% | [19] 106% and 94.6%

CCCC(=O)Oc1ccc(CC)cc1
inactive: [1] 107% | [2] 99% | [3] 98.5% | [4] 93.7% | [5]; 10 µM unless noted 97.2% | [6] 107% | [7] 96.1% | [8] 78.1% | [9] 101% | [10] 90.5% | [11] 108% | [12] 98.1% | [13] 102% | [14] 97.3% | [15] 103% | [17] 115% | [18] 113% | [19] 105%

Cc1onc(-c2c(F)cccc2Cl)c1-c1ncc(-c2ccc(Cl)cc2)o1
inactive: [1] 104% and 80% | [2] 53% | [3] 71.9% and 37.3% | [4] 53.4% and 37.7% | [5]; 10 µM unless noted 84% and 53.8% | [6] 46.1% and 31.3% | [8] 69.8% and 85.8% | [9] 42.4% and 16.1% | [10] 11% | [11] 26.2% and 23.4% | [12] 55.7% and 35.5% | [13] 73.5% and 68.1% | [14] 80.9% and 47.9% | [15] 71% and 61.4% | [16] 49.1% and 33.3% | [17] 63.4% and 45.9% | [19] 57.4% and 27.2%

N#CC(=S)Nc1ccc(Cl)c(Cl)c1
active: [1] -26.4% | [3] -7.92% | [4] -1.39% | [5]; 100 µM 8.11% and -69.1% | [6] 0.0372% | [7] -6.76% | [10] 9.44% | [15] 7.19% | [17] 7.39% | [19] 7.44%
inactive: [5]; 10 µM 17.5% | [9] 15.8% | [11] 19.7% | [12] 10.1% | [13] 11% | [14] 22.6% | [16] 19.5%

CCCCOC1NC(=O)NC(=O)C1(F)C(=O)OCC (stereo not given)
inactive: [1] 97.8% and 101% | [2] 74.8% | [3] 90.2% and 59.9% | [4] 55.2% and 51.3% | [5]; 10 µM unless noted 65.5% and 71.7% | [6] 82% and 67.4% | [8] 78.9% and 112% | [20] 72.6% | [9] 92% and 65.2% | [10] 37.9% | [11] 71.8% and 53.1% | [12] 89.6% and 66.6% | [13] 96.5% and 91.9% | [14] 98.9% and 75.8% | [15] 91.7% and 81.6% | [16] 103% and 87.6% | [17] 77.3% and 65.7% | [19] 93.7% and 77.1%

CCn1c2ccc(N(C)C)cc2c2cc(N(C)C)ccc21
inactive: [1] 104% | [2] 88% | [3] 104% | [5]; 10 µM unless noted 118% | [6] 99.9% | [7] 98.4% | [8] 86.2% | [9] 96.9% | [10] 94% | [11] 80.4% | [12] 97.3% | [13] 99.6% | [14] 24.9% | [15] 94.8% | [16] 107% | [18] 107% | [19] 98.5%
active: [17] 5.93%
